High-throughput results: PubChem BioAssay, National Center for Advancing Translational Sciences (NCATS)
Only some compounds are listed: those with a hit (about 12% of all), similar ones and a draw of the others.
AmpC inh detg: AmpC beta-lactamase inhibition with detergent present; AmpC hydrolysis of nitrocefin, absorbance 480 nm, 0.01% Triton; Potency, µM (highest dose often 114 µM), for the others: at the highest dose activity change, negative = inhibition, actives largely listed as inhibitors; 370,000 compounds, 0.041% hits;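 note: 0% = no-compound wells and -100% = no-enzyme wells; nearly all actives have a fitted effect of over 25% in size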
Target sequence (P00811 whole entry, looked up): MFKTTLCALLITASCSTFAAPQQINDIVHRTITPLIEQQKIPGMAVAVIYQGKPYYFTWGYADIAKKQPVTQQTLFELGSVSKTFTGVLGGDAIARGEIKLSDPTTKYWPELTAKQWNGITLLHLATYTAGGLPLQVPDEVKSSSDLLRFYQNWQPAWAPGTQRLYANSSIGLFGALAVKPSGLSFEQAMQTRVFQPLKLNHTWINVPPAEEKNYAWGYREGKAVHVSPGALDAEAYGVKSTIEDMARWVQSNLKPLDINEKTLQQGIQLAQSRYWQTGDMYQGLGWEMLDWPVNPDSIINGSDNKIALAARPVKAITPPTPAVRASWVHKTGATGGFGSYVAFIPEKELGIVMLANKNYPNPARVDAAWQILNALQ
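AmpC (5.3 nM in the dispensed reagent) in 20 mM phosphate pH 7.0 with 0.01% (detergent screen) or 0.0001% Triton X-100 was preincubated with compounds for 15 min at room temperature. Nitrocefin was then added from an 800 uM solution, and hydrolysis was followed at 480 nm.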
Sm TGR block: inhibitors of Schistosoma mansoni thioredoxin glutathione reductase; Q962Y6; purified TGR, DTNB reduction, TNB absorbance 405 nm; Potency, µM (highest dose often 114 µM), for the others: at the highest dose activity change, negative = inhibition, hits mostly inhibitors; 360,000 compounds, 3% hits; note: % is set by controls: 0 for no effect and ±100 for the full control effect; nearly all actives have a fitted effect of over 60% in size
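TGR 20 nM + NADPH 100 uM (dispensed conc.), cpd preinc 15 min RT; start with NADPH (500 uM addition) then DTNB (15 mM addition). Kinetic TNB absorbance, 405 nm filter. Four-parameter Hill fit across titration.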
Pf growth 96h: inhibits malaria parasite growth, 96 h | P. falciparum luciferase reporter growth, 96 h | Potency, µM (highest dose often 28.7 µM), for inactives: top-dose activity change, negative = inhibition, usual class: inhibitors | 320,000 compounds, 6.9% hits | AID 504834; note: % is set by controls: 0 for no effect and ±100 for the full control effect
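Delayed-death screen, second-generation endpoint: infected erythrocytes, 2% hematocrit, 0.05% parasitemia final; 96 hours at 37 C, 5% CO2; luciferase detection reagent; luminescence decrease equals reduced growth.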
Pf growth 48h: P. falciparum growth inhibition at 48 hours (one generation); P. falciparum luciferase growth in erythrocytes, 48 h; Potency, µM (doses to about 28.7 µM), without a hit: at the top dose activity change, negative = inhibition, hits mostly inhibitors; 310,000 compounds, 5.9% hits; AID 504832; note: % is set by controls: 0 for no effect and ±100 for the full control effect
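Parasite viability was followed by luminescence of a genomically integrated firefly luciferase. Cultures held 0.1% parasitemia at 2% hematocrit (final), incubated under 5% CO2 at 37 C.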
AmpC no deterg: blocks E. coli AmpC beta-lactamase in detergent-free assay; P00811; Potency, µM (series often up to 57.1 µM), inactives show top-dose activity change, negative = inhibition, most hits filed as inhibitors; 330,000 compounds, 0.52% hits; AmpC nitrocefin hydrolysis, absorbance 480 nm, 0.0001% Triton;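 note: plate controls were no compound for no effect and no enzyme for full effect; nearly all actives have a fitted effect of over 20% in size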
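AmpC (5.3 nM in the dispensed reagent) in 20 mM phosphate pH 7.0 with 0.01% (detergent screen) or 0.0001% Triton X-100 was preincubated with compounds for 15 min at room temperature. Nitrocefin was then added from an 800 uM solution, and hydrolysis was followed at 480 nm.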
SARS PLP yeast: inhibitors of SARS-CoV papain-like protease in yeast; 330,000 compounds, 0.19% hits; S. cerevisiae expressing SARS-CoV PLpro, growth rescue; Potency, µM (titrated, usually from 32.9 µM), for the others: top-dose activity, positive = growth rescue, most hits filed as activators; calls by dose curve; note: 0% is about no effect; nearly all actives have a fitted effect of over 55% in size
An asterisk follows results filed as active; [ ] = dose if it differs, or a comment. Unless noted, calls come from the whole dose curve; as a rule, active = well fitted curve in the direction sought with a large enough effect; inconclusive = small, poorly fitted or top-dose-only effect, or another doubt; inactive = no such curve, though single readings can be large; an effect the other way counts as inactive or inconclusive. Potency is the fitted concentration of half-maximal effect.

How did COc1ccc(C2C(C(=O)NCc3ccccc3)=C(C)Nc3ncnn32)cc1OC (stereo not drawn) do in these assays?
AmpC inh detg: inconclusive; Sm TGR block: -14%; Pf growth 48h: 6%; AmpC no deterg: -9%; SARS PLP yeast: -7%

What do the screens show for `Cc1ccc(Cl)cc1N1CCN(C(=O)c2ccc(CS(=O)Cc3ccc(Cl)cc3)o2)CC1` (stereo not drawn)?
AmpC inh detg: -1%; Sm TGR block: 45µM*; Pf growth 96h: inconclusive; Pf growth 48h: 21%; AmpC no deterg: 160%; SARS PLP yeast: -6%

What do the screens show for `CCOc1ccc(S(=O)(=O)NCC(c2cccs2)S(=O)(=O)c2ccc(C)cc2)cc1` (stereo not drawn)?
AmpC inh detg: -2%; Sm TGR block: 0.32µM*

What do the screens show for `Cc1cc(C)c(NC(=O)C2CCN(c3nc4ccccc4n4cccc34)CC2)c(C)c1`?
AmpC inh detg: 7%; Sm TGR block: 1%

What do the screens show for `COc1ccc(NC(=S)Nc2cccc3cnccc23)cc1`?
AmpC inh detg: -8%; Sm TGR block: 56µM*; Pf growth 96h: -7%; Pf growth 48h: 11%; AmpC no deterg: -36%; SARS PLP yeast: -5%

What do the screens show for `COc1ccccc1N1CCN(C(=O)c2cc3ccc4ccc(C)[nH]c4c3n2)CC1`?
AmpC inh detg: 2%; Sm TGR block: -2%

What do the screens show for `CC(C)CN(C(=O)COC(=O)c1c2c(nc3ccccc13)CCC2)c1c(N)n(Cc2ccccc2)c(=O)[nH]c1=O`?
AmpC inh detg: -1%; Sm TGR block: -8%; Pf growth 96h: 6.6µM*; Pf growth 48h: 8.3µM*; AmpC no deterg: 110%; SARS PLP yeast: 19%

How did COc1cccc(C2c3[nH]c4ccccc4c3CCN2Cc2cccn2-c2ncccn2)c1 (stereo not drawn) do in these assays?
AmpC inh detg: 6%; Sm TGR block: inconclusive; Pf growth 96h: 5.2µM*; Pf growth 48h: inconclusive; AmpC no deterg: 24%; SARS PLP yeast: 0%

Results for O=C(N/C(=C/c1cccs1)C(=O)N1CCCCCC1)c1ccccc1 ?
AmpC inh detg: -13%; Sm TGR block: -22%; Pf growth 96h: 6%; Pf growth 48h: inconclusive; AmpC no deterg: -10%; SARS PLP yeast: -13%

What do the screens show for `O=C1NC(=O)N(Cc2ccc(F)cc2)C(=O)/C1=C\c1ccc(N2CCCC2)cc1`?
AmpC inh detg: -1%; Sm TGR block: 1.3µM*; Pf growth 96h: 1%; Pf growth 48h: 8%; AmpC no deterg: -46%; SARS PLP yeast: 0%

Results for Cc1c(Cl)cccc1NC(=O)CSc1sc2c(O)cc(=O)[nH]c2c1C#N ?
AmpC inh detg: 4%; Sm TGR block: inconclusive; Pf growth 96h: 7%; Pf growth 48h: 4%; AmpC no deterg: -34%; SARS PLP yeast: 2%

How did O=C(Cn1cc(S(=O)(=O)Cc2ccccc2F)c2ccccc21)NCc1ccccc1Cl do in these assays?
AmpC inh detg: 14%; Sm TGR block: -1%

Results for COc1ccc(CNC(=O)C(=O)NCC(c2cccs2)S(=O)(=O)c2cccs2)cc1 (stereo not drawn) ?
AmpC inh detg: -2%; Sm TGR block: 28µM*

Results for Cn1c(=O)n(C)c2cc([N+](=O)[O-])c(N3CCN(S(=O)(=O)c4ccc(C(C)(C)C)cc4)CC3)cc21 ?
AmpC inh detg: -14%; Sm TGR block: 1%; Pf growth 96h: inconclusive; Pf growth 48h: 9.3µM*; AmpC no deterg: -13%; SARS PLP yeast: 0%

How did COc1ccc(-n2c(C)cc(-c3csc(NC(=O)c4ccc(S(=O)(=O)N(C)C)cc4)n3)c2C)cc1 do in these assays?
AmpC inh detg: -9%; Sm TGR block: -19%; Pf growth 96h: 12µM*; Pf growth 48h: inconclusive; AmpC no deterg: -21%; SARS PLP yeast: 2%

What do the screens show for `O=C(CCc1nc(-c2ccccc2F)no1)Nc1cccnc1`?
AmpC inh detg: 3%; Sm TGR block: 0%; Pf growth 96h: -22%; Pf growth 48h: 14%; AmpC no deterg: 0%; SARS PLP yeast: -2%

Results for O=S(=O)(NC(=S)NC1CCCCC1)c1ccc(Br)cc1 ?
AmpC inh detg: 2%; Sm TGR block: 22µM*; Pf growth 96h: 30%; Pf growth 48h: 1%; AmpC no deterg: -20%; SARS PLP yeast: -1%

What do the screens show for `COc1cc(C(=O)Nc2ccc3nc4n(c(=O)c3c2)CCCC4)ccc1Br`?
AmpC inh detg: -2%; Sm TGR block: -7%; Pf growth 96h: -3%; Pf growth 48h: 8.3µM*; AmpC no deterg: 58%; SARS PLP yeast: -2%

Results for Cc1ccnc(NC(=O)c2ccc(NC(=O)CC3SC(N4CCCC4)=NC3=O)cc2)c1 (stereo not drawn) ?
AmpC inh detg: inconclusive; Sm TGR block: 11%; Pf growth 96h: inconclusive; Pf growth 48h: inconclusive; AmpC no deterg: -10%; SARS PLP yeast: -4%

How did COc1ccc(N2CC(NC(=O)COc3ccc(F)cc3)CC2=O)cc1OC (stereo not drawn) do in these assays?
AmpC inh detg: -2%; Sm TGR block: -6%

Results for COc1cc(C(=O)NC(=S)Nc2ccccc2N2CCOCC2)cc(OC)c1OC ?
AmpC inh detg: -3%; Sm TGR block: 25µM*; Pf growth 96h: 26%; Pf growth 48h: inconclusive; AmpC no deterg: 16µM*; SARS PLP yeast: -8%

How did COc1ccc(Nc2ccc(S(=O)(=O)N3CCCCCC3)cc2[N+](=O)[O-])cc1 do in these assays?
AmpC inh detg: 0%; Sm TGR block: 9%; Pf growth 96h: inconclusive; Pf growth 48h: -17%; AmpC no deterg: -16%; SARS PLP yeast: -3%

How did O=Cc1ccccc1C=O do in these assays?
Pf growth 96h: -20%; Pf growth 48h: -9%

How did Cn1c(CSCc2ccc(F)cc2)n[nH]c1=S do in these assays?
AmpC inh detg: inconclusive; Sm TGR block: -8%; Pf growth 96h: 13µM*; Pf growth 48h: -7%; AmpC no deterg: -24%

What do the screens show for `CC(=O)N1CCc2c(sc(NC(=O)CCS(=O)(=O)c3ccccc3)c2C(N)=O)C1`?
AmpC inh detg: -3%; Sm TGR block: -2%; Pf growth 96h: -27%; Pf growth 48h: inconclusive; AmpC no deterg: -6%; SARS PLP yeast: 6%

Results for S=C(Nc1ccc(Cl)c(Cl)c1)NC1CCN(Cc2ccccc2)CC1 ?
AmpC inh detg: inconclusive; Sm TGR block: -10%; Pf growth 96h: inconclusive; Pf growth 48h: 4.1µM*; AmpC no deterg: -19%; SARS PLP yeast: -1%

Results for Cc1nc(N2CCN(c3ccccc3O)CC2)c2c(-c3ccccc3)csc2n1 ?
AmpC inh detg: inconclusive; Sm TGR block: -8%; Pf growth 96h: inconclusive; Pf growth 48h: 13µM*; AmpC no deterg: -1%; SARS PLP yeast: -4%
